The record followed here is PubChem BioAssay.

Test [1] addresses Cell division control protein 42 homolog (Homo sapiens) (UniProt P60953). Description: activated mutant Cdc42 GTP-binding inhibitors, dose response, biochemical, multiplex bead flow cytometry, Bodipy-FL-GTP (AID 1333;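 active = fitted half-maximal concentration within the tested dose range, moderate curve steepness, a statistically real signal drop, and little compound fluorescence or tag-binding interference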).
The target is the same in test [2]. Description: wildtype Cdc42 GTP-binding inhibitors, dose response, biochemical, multiplex bead flow cytometry, Bodipy-FL-GTP (AID 1334;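 active = fitted half-maximal concentration within the tested range, moderate curve steepness, significant signal drop, and little compound fluorescence or bead-linkage interference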). As to conditions: bead-based flow cytometry, Bodipy-FL-GTP binding to GST-Cdc42; at 100 µM (top of the series) unless noted.
Test [3] deals with GTPase HRas (Homo sapiens) (UniProt P01112). As to the kind of experiment: inhibitors of GTP binding to wildtype Ras, dose response, biochemical, multiplex bead flow cytometry (AID 1335). As to conditions: bead-based flow cytometry, Bodipy-GTP binding to GST-Ras; at 100 µM (top of the series) unless noted.
Sequence of GTPase HRas (Homo sapiens) (P01112 whole entry, looked up): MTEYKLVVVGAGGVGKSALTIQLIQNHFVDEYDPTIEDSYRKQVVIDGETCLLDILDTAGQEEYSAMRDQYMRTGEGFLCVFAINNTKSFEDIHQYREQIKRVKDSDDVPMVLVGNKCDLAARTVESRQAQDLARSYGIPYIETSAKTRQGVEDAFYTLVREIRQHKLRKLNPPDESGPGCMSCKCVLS
Test [4] deals with Ras-related protein Rab-7a (dog), GTP binding. As to the kind of experiment: Rab7 GTP binding inhibitors, potency, dose response, biochemical, wildtype, multiplex bead flow cytometry (AID 1336; call rule not given here).
Test [5] deals with Ras-related C3 botulinum toxin substrate 1 (Homo sapiens) (UniProt P63000). As to the kind of experiment: wildtype Rac1 GTP binding inhibitors, dose response, biochemical, multiplex bead flow cytometry (AID 1340;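 active = dose curve with midpoint inside tested range, moderate steepness, plateau gap beyond fit error, low compound glow and bead-link interference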). Particulars: GST-Rac1 beads, Bodipy-FL-GTP binding; at 100 µM (top of the series) unless noted.
Test [6] addresses GTPase HRas (Homo sapiens) (UniProt P01112). Description: activated Ras mutant GTP binding inhibitors, dose response, biochemical, multiplex bead flow cytometry (AID 1341;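 active = dose-response curve with midpoint inside the tested range, moderate steepness, significant amplitude and little compound fluorescence or bead-attachment interference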;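 note: GST-tagged constitutively activated Ras mutant immobilized on beads and multiplexed with other GTPases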).

For part of these data: Potency and affinity values are given separately. Activity calls are given as the source filed them.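 Rule for the calls, unless noted: active = fitted half-maximal concentration within 10 nM to 100 µM, steepness 0.5 to 2, significant signal drop, low assay interference; inactive = the rest.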

Sequence of Cell division control protein 42 homolog (Homo sapiens) (P60953 whole entry, looked up): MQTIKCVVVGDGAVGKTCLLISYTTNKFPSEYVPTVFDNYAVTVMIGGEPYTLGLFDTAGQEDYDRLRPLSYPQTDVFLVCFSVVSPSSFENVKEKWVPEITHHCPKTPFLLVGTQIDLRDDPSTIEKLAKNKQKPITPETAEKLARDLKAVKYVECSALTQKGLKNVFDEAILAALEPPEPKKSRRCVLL

In the case of `O=C(Nc1cnn(C23CC4CC(CC(C4)C2)C3)c1)c1cnn2cccnc12`, the compound was called inactive in test [1], in test [4] and in test [6]. Also, the fluorescence, percent of control (lower = inhibition) in test [2] is 41.2%. For the same compound, in test [3], the GTP binding, percent of control came to 94.2%. In addition, in test [5], the GTP binding signal, raw median fluorescence (lower = inhibition) (MCF (arbitrary fluorescence units)) turned out to be 324.
On to `CC(C)(C)NC(=O)c1ccc2nsnc2c1`, for which the call in test [1], in test [4] and in test [6] was inactive. The fluorescence, percent of control (lower = inhibition) in test [2] turned out to be 52.7%. For the same compound, the GTP binding, percent of control in test [3] was found to be 66.2%. In test [5], this compound registered a GTP binding signal, raw median fluorescence (lower = inhibition) (MCF (arbitrary fluorescence units)) of 213.
For the compound `COc1ccc(/C=C2/N=C(SCC(=O)Nc3cc(C)on3)N(c3ccccc3)C2=O)cc1`, the compound was classed as inactive in test [1], in test [4] and in test [6]. The fluorescence, percent of control (lower = inhibition) in test [2] came out at 41.3%. This compound also displayed a GTP binding, percent of control in test [3] of 54.1%. In test [5], this compound gave a GTP binding signal, raw median fluorescence (lower = inhibition) (MCF (arbitrary fluorescence units)) of 177.
On to `CN(C)c1ccc([C@@H]2[C@@H]([N+](=O)[O-])[C@H]3C=Cc4ccccc4N3[C@H]2C(=O)c2ccc(Cl)cc2)cc1`, for which the result in test [1], in test [4] and in test [6] was inactive. The fluorescence, percent of control (lower = inhibition) in test [2] was 46.5%. This compound gave a GTP binding, percent of control in test [3] of 60.6%. This compound also displayed a GTP binding signal, raw median fluorescence (lower = inhibition) (MCF (arbitrary fluorescence units)) in test [5] of 169.
On to `COc1ccc(/C=N/NC(=O)Nc2cccc3nsnc23)cc1OC`, for which the compound was called inactive in test [1], in test [4] and in test [6]. Moreover, the fluorescence, percent of control (lower = inhibition) in test [2] is 45.1%. In test [3], this compound returned a GTP binding, percent of control of 46.7%. In addition, in test [5], the GTP binding signal, raw median fluorescence (lower = inhibition) (MCF (arbitrary fluorescence units)) is 132.
`CCCCCCn1nc(C(=O)OCC(=O)c2c(N)n(C)c(=O)n(C)c2=O)c2ccccc2c1=O`: the outcome in test [1], in test [4] and in test [6] was inactive. Moreover, the fluorescence, percent of control (lower = inhibition) in test [2] worked out at 36%. In test [3], this compound returned a GTP binding, percent of control of 80.1%. The GTP binding signal, raw median fluorescence (lower = inhibition) (MCF (arbitrary fluorescence units)) in test [5] turned out to be 203.
As to `Cc1sc2ncnc(Sc3ccccc3C(=O)O)c2c1C`, the compound was called inactive in test [1], in test [4] and in test [6]. Also, the fluorescence, percent of control (lower = inhibition) in test [2] was found to be 103%. For the same compound, the GTP binding, percent of control in test [3] came to 117%. For the same compound, the GTP binding signal, raw median fluorescence (lower = inhibition) (MCF (arbitrary fluorescence units)) in test [5] was found to be 84.4.
As for `COc1ccc(OC)c(C(C(=O)NCc2ccco2)N(C(=O)Cn2nnc3ccccc32)C2CC2)c1` (stereo not given), the result in test [1], in test [4] and in test [6] was inactive. Further, in test [2], the fluorescence, percent of control (lower = inhibition) came to 47.2%. Besides, the GTP binding, percent of control in test [3] was found to be 58%. Further, the GTP binding signal, raw median fluorescence (lower = inhibition) (MCF (arbitrary fluorescence units)) in test [5] is 0.
Consider `Cc1cccc(CNCc2sc(C(=O)O)cc2C)c1`, for which the result in test [1], in test [4] and in test [6] was inactive. In test [2], the fluorescence, percent of control (lower = inhibition) came to 54.2%. Besides, the GTP binding, percent of control in test [3] amounted to 77.2%. The compound further had a GTP binding signal, raw median fluorescence (lower = inhibition) (MCF (arbitrary fluorescence units)) in test [5] of 31.9.
`Cc1nonc1OCCNc1ccc([N+](=O)[O-])cc1[N+](=O)[O-]`: the compound was called inactive in test [1], in test [4] and in test [6]. In addition, the fluorescence, percent of control (lower = inhibition) in test [2] turned out to be 50.3%. Moreover, the GTP binding, percent of control in test [3] came out at 63.5%. Moreover, the GTP binding signal, raw median fluorescence (lower = inhibition) (MCF (arbitrary fluorescence units)) in test [5] was found to be 209.
`CC(C)(C)CC(=O)NC(=S)NCc1ccco1`: the outcome in test [1], in test [4] and in test [6] was inactive. For the same compound, the fluorescence, percent of control (lower = inhibition) in test [2] worked out at 41.6%. Moreover, in test [3], the GTP binding, percent of control was 90.5%. Further, the GTP binding signal, raw median fluorescence (lower = inhibition) (MCF (arbitrary fluorescence units)) in test [5] was found to be 312.
`O=C(CSc1ccc2nnc(-c3cccs3)n2n1)N1CCCC1`: the compound was classed as inactive in test [1], in test [4] and in test [6]. Moreover, the fluorescence, percent of control (lower = inhibition) in test [2] amounted to 33%. In addition, the GTP binding, percent of control in test [3] is 74.6%. In addition, the GTP binding signal, raw median fluorescence (lower = inhibition) (MCF (arbitrary fluorescence units)) in test [5] came out at 178.
As for `Cc1nn(-c2ccc(F)cc2)c(Cl)c1/C=C(\CCC(=O)O)c1nc2ccccc2s1`, the compound was called inactive in test [1], in test [4] and in test [6]. Moreover, the fluorescence, percent of control (lower = inhibition) in test [2] stood at 64.7%. The compound also registered a GTP binding, percent of control in test [3] of 53.6%. In test [5], this compound showed a GTP binding signal, raw median fluorescence (lower = inhibition) (MCF (arbitrary fluorescence units)) of 164.
With `COc1cccc(OC)c1-c1nn2c(-c3cc(-c4ccccc4)n[nH]3)nnc2s1`, the call in test [1], in test [4] and in test [6] was inactive. For the same compound, the fluorescence, percent of control (lower = inhibition) in test [2] was determined as 131% [at 33.3 µM]. The GTP binding, percent of control in test [3] is 1380%. Further, the GTP binding signal, raw median fluorescence (lower = inhibition) (MCF (arbitrary fluorescence units)) in test [5] was 438 [at 33.3 µM].
Consider `Cc1nn2c(-c3cccc(NC(=O)c4ccco4)c3)nnc2c2ccccc12`, for which the call in test [1], in test [4] and in test [6] was inactive. In test [2], the fluorescence, percent of control (lower = inhibition) was determined as 37.4%. Further, in test [3], the GTP binding, percent of control worked out at 51% [at 33.3 µM]. In test [5], this compound showed a GTP binding signal, raw median fluorescence (lower = inhibition) (MCF (arbitrary fluorescence units)) of 136.
